# Measurements: PubChem BioAssay (NCATS)
# Results filed as inconclusive are left out. The source made the active and inactive calls. The call rests on the fitted dose curve; in most records, active means well fitted curve in the direction sought with a large enough effect; inconclusive means small, poorly fitted or top-dose-only effect, or another doubt; inactive means no such curve, though single readings can be large; an effect the other way counts as inactive or inconclusive.
# Tests used:
# [1] = system: Nanoluciferase (engineered Oplophorus gracilirostris luciferase); assay: Primary Nanoluciferase (NLuc) qHTS assay for identification of artifact compounds. (AID 1845222)
# In short: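 Luminescence from secreted NLuc (filtered, 1:55-diluted S16 cell medium) read 5 min after Nano-Glo substrate; compounds preincubated 15 min, RT. Hill fits of inhibition normalized to DMSO and no-enzyme.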
# [2] = Primary redox qHTS assay for identification of artifact compounds. (AID 1845223)
# In short: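 Redox-cycling detection via DTT (250 uM final) oxidation coupled to Amplex Red (25 uM)/HRP (250 mU/mL) in HBSS. 15 min preincubation plus 30 min after DTT, room temperature. Ex/Em 525/598 nm; 4-parameter Hill fit against DMSO and 10 uM DA3003.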
# [3] = Quantitative High-Throughput drug screen in 47 multiple myeloma cell lines against the NCATS MIPE library collection: FR4_PLB cell viability assay (AID 1918924; further: nearly all actives have a fitted effect of over 35% in size; further: potency means the concentration at half of the fitted maximal effect)
# In short: (§1)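 Myeloma cells (500 per well) were exposed to MIPE 4.0 compounds by pin transfer and incubated 48 hours at 37C, 5% CO2. Viability was read as ATP by CellTiter-Glo luminescence, normalised to DMSO (100%) and media-only (0%) wells.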
# [4] = Quantitative High-Throughput drug screen in 47 multiple myeloma cell lines against the NCATS MIPE library collection: Delta47_JCRB cell viability assay (AID 1918925; further: nearly all actives have a fitted effect of over 45% in size; further: potency means the concentration at half of the fitted maximal effect)
# In short: (§2)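 Viability readout: CellTiter-Glo luminescence following 5 min room-temperature incubation with reagent. Prior exposure: 48 h, 37C, humidified 5% CO2, 500 cells per well.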
# [5] = Quantitative High-Throughput drug screen in 47 multiple myeloma cell lines against the NCATS MIPE library collection: EJM_DSMZ cell viability assay (AID 1918926; further: nearly all actives have a fitted effect of over 30% in size; further: potency means the concentration at half of the fitted maximal effect)
# In short: as §2
# [6] = Quantitative High-Throughput drug screen in 47 multiple myeloma cell lines against the NCATS MIPE library collection: AMO1_DSMZ cell viability assay (AID 1918927; further: nearly all actives have a fitted effect of over 30% in size; further: potency means the concentration at half of the fitted maximal effect)
# In short: as §2
# [7] = Quantitative High-Throughput drug screen in 47 multiple myeloma cell lines against the NCATS MIPE library collection: ARP1_JJKsccF8 cell viability assay (AID 1918928; further: nearly all actives have a fitted effect of over 40% in size; further: potency means the concentration at half of the fitted maximal effect)
# In short: (§3)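 Viability screen: myeloma cells (500/well) incubated 48 h at 37 °C, humidified 5% CO2, with pinned library compounds; CellTiter-Glo added, luminescence read; DMSO wells set 100%, medium-only wells 0%.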
# [8] = Quantitative High-Throughput drug screen in 47 multiple myeloma cell lines against the NCATS MIPE library collection: ARD_JJKsccE7 cell viability assay (AID 1918929; further: potency means the concentration at half of the fitted maximal effect)
# In short: as §2
# [9] = Quantitative High-Throughput drug screen in 47 multiple myeloma cell lines against the NCATS MIPE library collection: Karpas620_DSMZ cell viability assay (AID 1918959); further: nearly all actives have a fitted effect of over 30% in size; further: potency means the concentration at half of the fitted maximal effect
# In short: as §1
# [10] = Quantitative High-Throughput drug screen in 47 multiple myeloma cell lines against the NCATS MIPE library collection: KMM1_JCRB cell viability assay (AID 1918960); further: nearly all actives have a fitted effect of over 30% in size; further: potency means the concentration at half of the fitted maximal effect
# In short: as §3
# [11] = Quantitative High-Throughput drug screen in 47 multiple myeloma cell lines against the NCATS MIPE library collection: JIM3_ECACC cell viability assay (AID 1918963; further: nearly all actives have a fitted effect of over 35% in size; further: potency means the concentration at half of the fitted maximal effect)
# In short: as §1
# [12] = Quantitative High-Throughput drug screen in 47 multiple myeloma cell lines against the NCATS MIPE library collection: INA6_PLB cell viability assay (AID 1918965; further: nearly all actives have a fitted effect of over 55% in size; further: potency means the concentration at half of the fitted maximal effect)
# In short: (§4)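 CellTiter-Glo ATP luminescence gave viability after 48 h compound treatment at 37C of 500 multiple myeloma cells per well. Normalisation used DMSO-only wells as 100% and media-only wells as 0% viability; primary qHTS of approved and investigational drugs.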
# [13] = Quantitative High-Throughput drug screen in 47 multiple myeloma cell lines against the NCATS MIPE library collection: JJN3_DSMZ cell viability assay (AID 1918966; further: nearly all actives have a fitted effect of over 50% in size; further: potency means the concentration at half of the fitted maximal effect)
# In short: as §2
# [14] = Quantitative High-Throughput drug screen in 47 multiple myeloma cell lines against the NCATS MIPE library collection: H1112_PLB cell viability assay (AID 1918967; further: nearly all actives have a fitted effect of over 30% in size; further: potency means the concentration at half of the fitted maximal effect)
# In short: as §2
# [15] = Quantitative High-Throughput drug screen in 47 multiple myeloma cell lines against the NCATS MIPE library collection: Karpas25_ECACC cell viability assay (AID 1918968; further: nearly all actives have a fitted effect of over 35% in size; further: potency means the concentration at half of the fitted maximal effect)
# In short: as §2
# [16] = Quantitative High-Throughput drug screen in 47 multiple myeloma cell lines against the NCATS MIPE library collection: KMS27_JCRB cell viability assay (AID 1918970); settings: KMS27 myeloma cells, CellTiter-Glo ATP viability, 48 h; viability (% of DMSO): at 45.8 µM (top of the series); further: nearly all actives have a fitted effect of over 30% in size; further: potency means the concentration at half of the fitted maximal effect
# In short: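 KMS27_JCRB myeloma cells, 500 per well, exposed 48 h at 37 C, 5% CO2 to MIPE 4.0 compounds. Viability from ATP by CellTiter-Glo luminescence, normalized to DMSO (100%) and medium-only (0%) wells.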
# [17] = Quantitative High-Throughput drug screen in 47 multiple myeloma cell lines against the NCATS MIPE library collection: JIM1_ECACC cell viability assay (AID 1918964; further: potency means the concentration at half of the fitted maximal effect)
# In short: as §2
# [18] = Quantitative High-Throughput drug screen in 47 multiple myeloma cell lines against the NCATS MIPE library collection: Karpas417_ECACC cell viability assay (AID 1918961); settings: Karpas417 myeloma viability, CellTiter-Glo ATP luminescence, 48 h; viability (% of DMSO): at 45.8 µM (top of the series); further: potency means the concentration at half of the fitted maximal effect
# In short: as §4
# [19] = Quantitative High-Throughput drug screen in 47 multiple myeloma cell lines against the NCATS MIPE library collection: KHM11_PLB cell viability assay (AID 1918962); further: nearly all actives have a fitted effect of over 35% in size; further: potency means the concentration at half of the fitted maximal effect
# In short: as §1
# [20] = Primary fluorescence-based thiol-reactive (MSTI) qHTS assay for identification of artifact compounds. (AID 1845221);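 further: thiol-reactive compounds lower the probe fluorescence signal; nearly all actives have a fitted effect of over 65% in size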
# In short: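 Compounds were incubated 1 h at room temperature in the dark with the MSTI probe (4 uM) in PBS pH 7.4, 2% DMSO. Signals were normalized between Acetyl-MSTI and MSTI.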
SMILES,Potency [1],outcome [2],Potency [3],Potency [4],Potency [5],Potency [6],Potency [7],Potency [8],Potency [9],Potency [10],Potency [11],Potency [12],Potency [13],Potency [14],Potency [15],Potency [16],Potency [17],Potency [18],Potency [19],Potency [20]
CN1C(=O)C(Cc2c[nH]c3ccccc23)NC1=S (stereo not given),inactive,inactive,inactive,inactive,inactive,inactive,inactive,inactive,inactive,inactive,inactive,inactive,inactive,inactive,13200 nM (active),inactive,–,–,–,–
CN1CCN(c2cccc(Nc3nc4c(-c5ccc(S(C)(=O)=O)cc5)cccn4n3)c2)CC1,inactive,–,–,–,4180 nM (active),4180 nM (active),–,1320 nM (active),833 nM (active),1660 nM (active),2960 nM (active),590 nM (active),–,2350 nM (active),inactive,1320 nM (active),662 nM (active),–,–,–
C[C@@]1(C(=O)Nc2ccc(F)nc2)CCCN1c1nc(Nc2cc(C3CC3)[nH]n2)c2cccn2n1,inactive,inactive,166 nM (active),16.6 nM (active),–,93.5 nM (active),–,1 nM (active),–,–,14.8 nM (active),13200 nM (active),105 nM (active),–,33.2 nM (active),52.6 nM (active),–,–,–,–
CN1CCc2c(n(Cc3ccc(C(=O)NO)cc3)c3ccccc23)C1,inactive,inactive,16600 nM (active),20900 nM (active),–,–,18700 nM (active),–,–,–,–,4690 nM (active),16600 nM (active),–,16600 nM (active),743 nM (active),–,–,–,–
C[C@@H]1O[C@@H](O[C@H]2CC[C@@]3(C)[C@H](CC[C@@H]4[C@H]3C[C@@H](O)[C@]3(C)[C@@H](C5=CC(=O)OC5)CC[C@]43O)C2)C[C@H](O)[C@@H]1O[C@H]1C[C@H](O)[C@H](O[C@H]2C[C@H](O)[C@@H](O)[C@@H](C)O2)[C@H](C)O1 (stereo in doubt),–,–,76.2 nM (active),241 nM (active),270 nM (active),67.9 nM (active),171 nM (active),121 nM (active),171 nM (active),76.2 nM (active),191 nM (active),171 nM (active),340 nM (active),340 nM (active),241 nM (active),95.9 nM (active),67.9 nM (active),152 nM (active),152 nM (active),–
Cc1ccc2c(c1)c1c(n2CCc2ccc(C)nc2)CCN(C)C1,inactive,–,–,inactive,inactive,inactive,–,inactive,inactive,inactive,inactive,–,–,inactive,–,inactive,inactive,inactive,–,inactive
O=C(c1ccc(C(=O)N2CCC(N3CCCC3)CC2)c(Nc2ccccc2)c1)N1CCC(N2CCCC2)CC1,inactive,–,inactive,inactive,14800 nM (active),inactive,5260 nM (active),–,inactive,inactive,inactive,–,–,inactive,inactive,inactive,–,–,inactive,–
CCN(CC)CCCCNc1nc2cc(Cl)c(Cl)cc2nc1-c1ccc(-c2cccs2)s1,–,–,10500 nM (active),7430 nM (active),–,6620 nM (active),7430 nM (active),8330 nM (active),9350 nM (active),9350 nM (active),8330 nM (active),4690 nM (active),23500 nM (active),7430 nM (active),8330 nM (active),–,9350 nM (active),–,10500 nM (active),–
